# Inconclusive results are not listed. Where a call stands in place of a potency, no number is given. Values without a mark were called inactive. Active and inactive are the calls of the source. The call rests on the fitted dose curve; in most records, active means well fitted inhibition curve with a large enough effect; inconclusive means small, poorly fitted or top-dose-only effect; inactive means no such curve, though single readings can be large or run the other way. *1 amine or outer side, *2 acyl side, *3 side chain or, on linkers, in order; H or OH if unused. Where a SMILES comes first, the peptide text is derived from it. Bridges are numbered along the chain shown (N, C = ends). X6 = O=C(CCC[*:2])[*:1]
# How the values were obtained:
# [1] = test system: Zika virus NS2B-NS3 protease (unlinked complex); experiment: Primary screen GU Rhodamine qHTS for Zika virus inhibitors: Unlinked NS2B-NS3 protease assay (AID 1347159); further: nearly all actives have a fitted effect of over 60% in size
# Procedure, shortened: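 Noncovalent NS2B hydrophilic domain/NS3 protease complex (25 nM final) in 10 mM Tris-HCl pH 8.0, 0.01% Tween 20, preincubated 15 min with compounds (up to 114 microM), then 1.5 microM Rhodamine110 substrate. Fluorescence change over 15 min fitted to 4-parameter Hill.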
# [2] = test system: Zika virus NS2B-NS3 protease (linked construct); experiment: Primary screen NINDS Rhodamine qHTS for Zika virus inhibitors (AID 1347160); further: nearly all actives have a fitted effect of over 55% in size
# Procedure, shortened: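 Purified NS2B-NS3 protease with the NS2B hydrophilic domain joined by a flexible linker (25 nM) in 10 mM Tris-HCl pH 8.0, 0.01% Tween 20, preincubated 15 min at RT with compound; Rhodamine110 peptide substrate 1.5 µM; fluorescence change over 15 min; 4-parameter Hill fit.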
# Potency means the concentration at half of the fitted maximal effect.
Structure (SMILES),Potency [1],Potency [2],"activity change, negative = inhibition [1]","activity change, negative = inhibition [2]"
COc1cc(C2Oc3c(OC)cc(/C=C/C(=O)OC[C@H]4O[C@@H](OC(C)(C)C(=O)O)[C@H](O)[C@@H](O)[C@@H]4O)cc3C2CO)ccc1O (some centres undefined),inactive,inactive,–,–
C=CC1(C)CC(O)C2(CCC3C(C)(C(=O)O)CCCC3(C)C2=O)C1 (centres undefined),inactive,inactive,–,–
Cc1onc(-c2ccccc2)c1C(=O)N[C@@H]1C(=O)N2[C@@H]1SC(C)(C)[C@@H]2C(=O)O,inactive,inactive,–,–
CC[C@H](C)[C@@H]1NC(=O)[C@H](Cc2ccc(OC)cc2)NC(=O)CCCSC[C@@H](C(=O)N2CCC[C@H]2C(=O)N[C@@H](CC(C)C)C(=O)NCC(N)=O)NC(=O)[C@H](CC(N)=O)NC(=O)[C@H](CCC(N)=O)NC1=O (Y(Me)IQNCPLG-NH2; linker N-5 via X6),inactive,inactive,–,–
Cc1ccc(C(=O)Nc2ccc(Oc3cc4cnn(C)c4cc3-c3cn[nH]c3)c(F)c2)c(=O)n1-c1ccc(F)cc1,inactive,inactive,–,–
COC(=O)c1cc(CN2CCN(C(=N)N)CC2)cc(C(=O)N2CCN(C(=O)c3ccc(C(=N)N)cc3)CC2)c1,inactive,inactive,–,–
O=C(c1ccc(F)cc1)C1CCN(CCn2c(=O)nc3n(c2=O)CCCC3)CC1,inactive,inactive,–,–
CC(C)C(C#N)O[C@@H]1O[C@H](CO[C@@H]2OC[C@](O)(CO)[C@H]2O)[C@@H](O)[C@H](O)[C@H]1O (some centres undefined),inactive,inactive,–,–
CC(C)CNC(=O)/C=C/CCCCc1ccc2c(c1)OCO2,inactive,inactive,–,–
COc1ccc(/C=C/C(=O)O[C@@H]2[C@@H](OC(C)=O)[C@@H](OC(C)=O)[C@H](O[C@H]3[C@@H]4C=CO[C@@H](O[C@@H]5O[C@H](CO)[C@@H](O)[C@H](O)[C@H]5O)[C@@H]4[C@@]4(CO)O[C@@H]34)O[C@H]2C)cc1O,inactive,inactive,–,–
CCCC(N[C@@H](C)C(=O)N1[C@H](C(=O)O)C[C@@H]2CCCC[C@@H]21)C(=O)OCC (some centres undefined),inactive,inactive,–,–
CC1CCC2(C(=O)OC3OC(CO)C(O)C(O)C3O)CCC3(C)C(=CCC4C5(C)CC(O)C(O)C(C)(C(=O)O)C5CCC43C)C2C1(C)O (centres undefined),inactive,inactive,–,–
COc1ncc(-c2ccc3c(Nc4cc(Oc5cc(F)cc(F)c5)cc(C(=O)O)c4)c(S(=O)(=O)NC4CC4)cnc3c2)c(OC)n1,8.91 µM (active),14.1 µM (active),–,–
CNC(=O)c1ccc(Nc2ncc(C(F)(F)F)c(NCc3nccnc3N(C)S(C)(=O)=O)n2)cc1,inactive,inactive,–,–
C[C@@]12C[C@]3(O)O[C@H](O1)[C@]1(COC(=O)c4ccccc4)[C@H]3C[C@@]12O[C@@H]1O[C@H](COC(=O)c2ccccc2)[C@@H](O)[C@H](O)[C@H]1O,inactive,inactive,–,–
C=C1[C@H]2CC[C@]3(O)[C@@](CC[C@@H]4[C@](C)(C(=O)O)CCC[C@]43C)(C2)[C@H]1OC(=O)/C(C)=C\C,inactive,inactive,–,–

Structure (SMILES),Potency [1],Potency [2],"activity change, negative = inhibition [1]","activity change, negative = inhibition [2]"
COC1CC(OC2CCC3(C)C(=CCC4C3CCC3(C)C(C(C)O)CCC43O)C2)OC(C)C1OC1OC(C)C(OC2OC(COC3OC(COC4OC(CO)C(O)C(O)C4O)C(O)C(O)C3O)C(O)C(O)C2O)C(OC)C1O (centres undefined),inactive,inactive,–,–
C/C1=C\C[C@H](O[C@@H]2O[C@H](CO)[C@@H](O)[C@H](O)[C@H]2O)/C(C)=C/[C@H]2OC(=O)[C@H](C)[C@@H]2CC1,inactive,inactive,–,–
C/C(=C/CCC(CO)C1CCC2(C)C3CCC4C(C)(C)C(OC5OC(CO)C(O)C(O)C5O)CC(O)C45CC35CCC12C)COC1OC(CO)C(O)C(O)C1O (centres undefined),inactive,inactive,–,–
C[C@]12CC[C@@H]3c4ccc(O[C@@H]5O[C@H](C(=O)O)[C@@H](O)[C@H](O)[C@H]5O)cc4CC[C@H]3[C@@H]1CCC2=O,inactive,inactive,–,–
CC1=CC(=O)CC(C)(C)C1(O)CCC(C)O (centres undefined),inactive,inactive,–,–
CC1(C)NC2N(C1=O)c1ccccc1C2(O)CC(C(=O)O)n1cnc2ccccc2c1=O (centres undefined),inactive,inactive,–,–
O=C1C[C@@H](c2ccc(O)cc2)Oc2cc(O)ccc21,inactive,inactive,–,–
CC1(C)CCCC2(C)C3=C(C(=O)OC3O)C(O)CC12 (centres undefined),inactive,inactive,–,–
OCCc1ccc(O[C@@H]2O[C@H](CO)[C@@H](O)[C@H](O)[C@H]2O)c(O)c1,inactive,inactive,–,–
CC[C@H]1OC(=O)[C@H](C)[C@@H](O[C@H]2C[C@@](C)(OC)[C@@H](O)[C@H](C)O2)[C@H](C)[C@@H](O[C@@H]2O[C@H](C)C[C@H](N(C)C)[C@H]2O)[C@@](C)(O)C[C@@H](C)[C@@H]2N[C@@H](COCCOC)OC([C@H]2C)[C@]1(C)O,inactive,inactive,–,–
CC1CCC2(C(=O)OC3OC(COC4OC(CO)C(O)C(O)C4O)C(O)C(O)C3O)CCC3(C)C(=CCC4C5(C)CCC(O)C(C)(C(=O)O)C5CCC43C)C2C1(C)O (centres undefined),inactive,inactive,–,–
COc1ccc2c3c1O[C@H]1C[C@@H](O)C=C[C@@]31CCN(C)C2,inactive,inactive,–,–
OCC1=CC[C@@H]2C=CO[C@@H](O[C@@H]3O[C@H](CO)[C@@H](O)[C@H](O)[C@H]3O)[C@H]12,inactive,inactive,–,–
CCCC1=CC2=C(CO1)C(=O)C(C)(OC(=O)c1c(C)cc(OC)cc1O)C(O)C2 (centres undefined),inactive,inactive,–,–
CN1CC[C@@H](NC(=O)Nc2ccc(C#N)cc2)C[C@@H]1c1nc2ccccc2[nH]1,inactive,inactive,–,–
C[C@@H]1O[C@@H](O[C@@H]2[C@@H](O)[C@H](O[C@@H]3[C@@H](O)[C@@H](O)[C@H](O[C@H]4[C@H](OC(=O)[C@]56CCC(C)(C)C[C@H]5C5=CCC7[C@@]8(C)C[C@H](O)[C@H](O[C@@H]9O[C@@H](C)[C@H](O)[C@@H](O)[C@H]9O)[C@@](C)(CO)C8CC[C@@]7(C)[C@]5(C)C[C@H]6O)O[C@H](C)[C@H](O)[C@@H]4O)O[C@H]3C)OC[C@H]2O)[C@H](O)[C@H](O)[C@H]1O (some centres undefined),–,–,-9.55% [at 19.1 µM],4.29% [at 10.7 µM]

# Source: PubChem BioAssay (NCATS)
